Among all 340,000 compounds or so, about 12,000 (3.5%) were called active. Roughly 18% stayed inconclusive and do not appear here. The call rests on the fitted dose curve; in most records, active means well fitted inhibition curve with a large enough effect; inconclusive means small, poorly fitted or top-dose-only effect, or another doubt; inactive means no such curve, though single readings can be large or run the other way. This excerpt belongs to a sample that is enriched for actives.
Test: qHTS Assay for Inhibitors of Hepatitis C Virus (HCV)
Conditions: Huh7.5.1 HCVcc-Cre infection, luciferase reporter, 44 h; series mostly up to 41.8 µM; activity change, negative = inhibition: at the top concentration
In short: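 Luciferase read-out (15 sec integration) after a 15 min room-temperature substrate step quantifies HCVcc-Cre infection. Cells, 1,000 per well, had compound added 4 h post-plating, then virus at ~0.5 moi, and were cultured 44 h.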
On the % scale 0 is the no-effect control and ±100 the full control effect; potency means the concentration at half of the fitted maximal effect.

SMILES | activity change, negative = inhibition | Potency
Cc1ccc(CN2CCC(n3nccc3NC(=O)CCCc3ccccc3)CC2)o1 | 0.657% (inactive) | –
COc1ccc(C(=O)Nc2cccc(/C=C(/CCC(=O)O)c3nc4ccccc4s3)c2)cc1 | 10.6% (inactive) | –
CCN(CC)CCCNC(=O)c1cn(C)c2ccc(S(=O)(=O)N(C)C3CCCCC3)cc2c1=O | -9.03% (inactive) | –
COc1ccc(S(=O)(=O)NCCCCOc2ccc(Cl)cc2)cc1 | – | 25.1 µM (active)
COc1ccc(CCNC(=O)COc2cc(C)cc3oc(=O)c(C)c(C)c23)cc1OC | 24.8% (inactive) | –
O=C(CSc1nnc(CN2CCCC2)n1-c1ccc(F)cc1)c1ccc2c(c1)OCO2 | -6.26% (inactive) | –
CC(Sc1nncs1)C(=O)NCc1ccc2c(c1)OCO2 (stereo not given) | 9.22% (inactive) | –
COc1ccc2[nH]c3c(c2c1)CCN[C@H]3C | -6.42% (inactive) | –
CCC(=O)Nc1ccc(C(=O)N2CCN(C(=O)c3ccco3)CC2)cc1 | -5.83% (inactive) | –
COc1cccc(N2CCN(CC(=O)Nc3ccnn3C3CCCC3)CC2)c1 | – | 10 µM (active)
NS(=O)(=O)c1ccc(CCNC(=O)CCCn2c(SCC(=O)N3CCCC3)nc3ccsc3c2=O)cc1 | – | 2 µM (active)
COc1ccc(NS(=O)(=O)c2cc(NC(=O)COc3ccccc3F)ccc2OC)cc1 | – | 11.2 µM (active)
COc1ccc(OC)c(/C=N/NC(=O)c2ccc[n+](CC(=O)c3ccccc3)c2)c1 | -14.2% (inactive) | –
COc1ccc(S(=O)(=O)N2CCOCC2)cc1NC(=O)Cc1c(F)cccc1Cl | -2.06% (inactive) | –
O=C(c1ccc(S(=O)(=O)NCc2ccco2)cc1)N1CCN(c2ccccc2)CC1 | 1.43% (inactive) | –
CCOc1ccc(CC(=O)NCCS(=O)(=O)N2CCN(c3ccccc3)CC2)cc1 | -0.883% [at 8.37 µM] (inactive) | –
COc1cccc(NC(=S)N(CCc2c(C)[nH]c3ccccc23)Cc2ccco2)c1 | – | 25.1 µM (active)
O=C(Nc1cccc(-c2cscn2)c1)C1CCN(Cc2ccsc2)CC1 | 5.5% (inactive) | –
COc1ccc(-c2cc(C(=O)NCCCN3CCOCC3)no2)cc1 | -3.36% (inactive) | –
CCN(CC)S(=O)(=O)c1ccc(NC(=O)c2cnc(C)cn2)cc1 | 2.31% (inactive) | –
Cc1sc(NC(=O)C2=COCCO2)c(C#N)c1C | 14.2% (inactive) | –
O=C1COc2ccc(C(=O)COC(=O)CCOc3ccccc3)cc2N1 | 35.1% (inactive) | –
CCC1(C)COC(c2ccc(OC)c(OC)c2)OC1 (stereo not given) | 10.1% (inactive) | –
COC(C[C@@H]1O[C@@H]1C(=O)[C@H](C)OCc1ccccc1)OC | 18.8% (inactive) | –
CCOC(=O)C1CCN(c2ccc(C(=O)O)cc2[N+](=O)[O-])CC1 | 12.9% (inactive) | –

SMILES | activity change, negative = inhibition | Potency
CCOc1ncccc1C(=O)OCC(=O)c1c[nH]c2ccccc12 | -3.08% (inactive) | –
CN1CCC(N(C)S(=O)(=O)c2ccc(NC(=O)c3cccc(C#N)c3)cc2)CC1 | -4.18% (inactive) | –
COc1ccc(C(=O)NC2=NCCS2)c(OC)c1 | -19.4% (inactive) | –
O=C(COC(=O)c1ccc(O)cc1O)c1ccc2c(c1)OCCO2 | -6.11% (inactive) | –
O=C(NN=Cc1ccc([N+](=O)[O-])cc1)C1CC1 | -21.8% (inactive) | –
O=C(CN1CCN(S(=O)(=O)c2ccc(Cl)s2)CC1)N1CCCCC1 | 3.28% (inactive) | –
OC(COc1ccccc1)Cn1cc(Br)cn1 (stereo not given) | 9.27% (inactive) | –
CC(C#N)(NC(=O)CN1CCN(S(=O)(=O)c2cc(C(F)(F)F)ccc2Cl)CC1)C1CC1 (stereo not given) | -19.9% (inactive) | –
COc1ccc(/C=C/C2=CC(C)(C)NC(=S)N2)c(OC)c1 | – | 14.1 µM (active)
CCOC(=O)C1=C(C)N=C2c3ccccc3C(=O)C2C1c1ccc(Br)cc1 (stereo not given) | -21.8% (inactive) | –
O=C(c1cc2nc(-c3ccccc3)cc(-c3ccccc3)n2n1)N1CCC2(CC1)OCCO2 | – | 10 µM (active)
COc1ccc(NC(=O)c2cccc(Cl)c2)c[n+]1[O-] | – | 3.16 µM (active)
O=C(N/N=C/c1sc(N2CCCCC2)nc1-c1cccs1)c1cccnc1 | – | 11.2 µM (active)
CCCCCCSc1ccc(-c2nc3ccc(Cl)cn3c2NCc2ccccc2)cc1 | – | inactive
Cc1ccc(NC(=O)Cn2c(C)csc2=O)cc1 | 11% (inactive) | –
Cc1ccc(OCCNC(=O)CNC(=O)c2ccc(C)c(C)c2)cc1 | 5.27% (inactive) | –
Cn1cccc1C(=O)OCC(=O)NCCc1ccccc1 | 14% (inactive) | –
Cn1nnnc1SCC(=O)Nc1sccc1C(N)=O | 2.96% (inactive) | –
Cc1c(Cl)cnc(NC(=O)COC(=O)C2CCCC2)c1Cl | -26.3% (inactive) | –
Clc1ccc2c(c1)C1=C(C(c3ccncc3)O2)C(c2ccc(Br)cc2)n2ncnc2N1 (stereo not given) | – | 12.6 µM (active)
Cc1cc(C(=O)O)ccc1[N+](=O)[O-] | 38.5% (inactive) | –
COc1cccc(NC(=O)CS(=O)(=O)c2cn(CC(=O)N3CCOCC3)c3ccccc23)c1 | 10.8% (inactive) | –
Cc1ccccc1C(=O)N1CCN(c2ccc(NC(=O)c3cccs3)cc2)CC1 | – | 11.2 µM (active)
CC(CN1CCOCC1)c1ccccc1 (stereo not given) | 10.7% (inactive) | –
COCCN(C(=O)CC1CCCCC1)c1c(N)n(CC(C)C)c(=O)[nH]c1=O | 2.89% (inactive) | –

— PubChem BioAssay AID651820 (National Center for Advancing Translational Sciences (NCATS), 2012)
